High-throughput results deposited in PubChem BioAssay by National Center for Advancing Translational Sciences (NCATS).
This is a sample that favours compounds with a hit; in the whole collection about 12% have one here.
L3MBTL1 block: qHTS Assay for the Inhibitors of L3MBTL1; Lethal(3)malignant brain tumor-like protein 1 (Homo sapiens), Q9Y468; AlphaScreen L3MBTL1–H3K9me1 peptide binding; Potency, µM (doses to about 57.1 µM), for the others: at the top dose activity, negative = inhibition, most hits filed as inhibitors; hit rate 0.66% among 230,000; note: % is set by controls: 0 for no effect and ±100 for the full control effect; nearly all actives have a fitted effect of over 60% in size
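L3MBTL1 50 nM + b-AHA-H3(1-15)K9me1 75 nM, 30 min RT; compound added, 30 min RT; streptavidin donor/Ni-chelate acceptor beads 10 ug/mL each final, 30 min RT dark; AlphaScreen read.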
HP1b binding inh: HTS for Inhibitors of HP1-beta Chromodomain Interactions with Methylated Histone Tails; AlphaScreen HP1-beta / biotin-H3K9me3 peptide binding; AID 540317, 2011; hit rate 0.56% among 390,000; Potency, µM (series often up to 114 µM), for inactives: top-dose activity change, negative = inhibition, usual class: inhibitors; Chromobox protein homolog 1 (Homo sapiens), P83916; note: nearly all actives have a fitted effect of over 70% in size
Target sequence (P83916 whole entry, looked up): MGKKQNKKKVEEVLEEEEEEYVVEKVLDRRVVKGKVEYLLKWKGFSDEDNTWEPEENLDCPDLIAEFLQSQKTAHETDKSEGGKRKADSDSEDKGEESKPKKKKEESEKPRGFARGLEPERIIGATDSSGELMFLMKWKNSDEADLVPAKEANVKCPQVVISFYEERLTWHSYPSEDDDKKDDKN
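Compound inhibition of the preformed complex between 50 nM HP1-beta and 50 nM biotinylated H3K9me3 peptide was read by AlphaScreen. Buffer was PBS pH 7.4 with 0.01% Tween-20. Incubations ran 30 min at room temperature, with 10 ug/mL donor/acceptor beads.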
Sfp PPTase inh: qHTS Assay for Inhibitors of Bacillus subtilis Sfp phosphopantetheinyl transferase (PPTase) | hit rate 3.5% among 310,000 | Potency, µM, for inactives: largest response in the series, negative = inhibition, most hits filed as inhibitors | Biochemical Sfp PPTase activity, qHTS | 4'-phosphopantetheinyl transferase ffp (Bacillus subtilis), Q9F4F7;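 note: the enzyme is Sfp with the accession as filed and its product quenches rhodamine fluorescence; 0% = enzyme reaction without inhibitor and -100% = no enzyme wells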
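With Hepes-Na pH 7.6 buffer containing 10 mM MgCl2, Sfp (15 nM) modified BHQ-2-YbbR (12.5 uM) using rhodamine-CoA (5 uM). Two reads 30 minutes apart at 525/598 nm yielded each well's rate.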
JMJD2A Tudor: qHTS Assay for Inhibitors of JMJD2A-Tudor Domain. AlphaScreen JMJD2A-Tudor / H3K4me3 peptide binding. hit rate 4.4% among 390,000. Potency, µM (series often up to 114 µM), for inactives: at the top dose activity change, negative = inhibition, usual class: inhibitors. AID 504339, 2011; note: % is set by controls: 0 for no effect and ±100 for the full control effect; nearly all actives have a fitted effect of over 50% in size
BAZ2B inh: qHTS Assay for Inhibitors of BAZ2B; hit rate 4.4% among 360,000; Bromodomain adjacent to zinc finger domain protein 2B (Homo sapiens), Q9UIF8; AlphaScreen BAZ2B-H3K14Ac peptide displacement; Potency, µM (doses to about 114 µM), for inactives: at the highest dose activity change, negative = inhibition, most hits filed as inhibitors; note: % is set by controls: 0 for no effect and ±100 for the full control effect; nearly all actives have a fitted effect of over 60% in size
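Complex of BAZ2B and biotin-H3K14Ac (50 nM apiece) forms over 30 min at RT, then faces library compounds up to 110 uM for another 30 min; AlphaScreen beads added, 20 min dark incubation, luminescence read.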
G9a inh: qHTS Assay for Inhibitors of Histone Lysine Methyltransferase G9a; Histone-lysine N-methyltransferase EHMT2 (Homo sapiens), Q96KQ7; G9a H3K9 monomethylation, AlphaScreen, 2 h; Potency, µM (titrated, usually from 102 µM), for inactives: top-dose activity, negative = inhibition, actives largely listed as inhibitors; hit rate 8.8% among 350,000; AID 504332, 2011; note: % is set by controls: 0 for no effect and ±100 for the full control effect; nearly all actives have a fitted effect of over 75% in size
Target sequence (Q96KQ7 913-1193 limits assumed): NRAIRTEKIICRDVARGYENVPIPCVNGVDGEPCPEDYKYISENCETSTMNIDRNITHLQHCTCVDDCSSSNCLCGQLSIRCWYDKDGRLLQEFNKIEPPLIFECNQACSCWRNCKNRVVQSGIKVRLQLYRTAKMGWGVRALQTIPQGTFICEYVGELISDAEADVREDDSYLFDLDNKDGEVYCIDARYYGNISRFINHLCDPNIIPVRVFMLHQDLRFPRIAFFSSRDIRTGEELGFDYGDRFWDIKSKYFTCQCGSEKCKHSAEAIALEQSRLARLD
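AlphaScreen detection with an anti-monomethyl H3K9 antibody quantified product after a 2 h room-temperature reaction containing 500 nM biotinylated H3K9 peptide, 20 µM SAM and 20 nM enzyme, which had been preincubated 15 min with compound.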
Active calls of the source: *; ? = inconclusive; / = not tested or not shown; [ ] = another dose, or the depositor's remark. Calls come from the whole dose curve; as a rule, active = well fitted curve in the direction sought with a large enough effect; inconclusive = small, poorly fitted or top-dose-only effect, or another doubt; inactive = no such curve, though single readings can be large; an effect the other way counts as inactive or inconclusive. Potency is the fitted concentration of half-maximal effect.

SMILES	L3MBTL1 block	HP1b binding inh	Sfp PPTase inh	JMJD2A Tudor	BAZ2B inh	G9a inh
CCc1nnc(NS(=O)(=O)c2ccc(NC(=O)OC)cc2)s1	3.6%	70.4%	-13.9%	-1.3%	-24.4%	17.8µM*
CCOC(=O)Cn1c(=O)oc2cc(S(=O)(=O)N3CCN(c4cccc(C)c4C)CC3)ccc21	/	7.2%	/	-23.9%	-11.1%	-0.6%[59 µM]
COc1ccc(-n2c(=O)c(CCc3ccccc3)nc3cnc(N4CCNCC4)nc32)cc1	/	/	?	/	/	1.0%[12.7 µM]
Clc1ccccc1CN1CCSCC1	-5.0%[2.29 µM]	?	?	25.1µM*	?	-2.7%[0.501 µM]
CCC(=O)Nc1ncc2c(n1)CC(c1ccco1)CC2=O (stereo not drawn)	4.6%	15.6%	-29.6%	-26.4%	10.8%	-18.2%[59 µM]
O=C(O)c1ccccc1C=NNc1ccccn1	/	10.4%	/	28.2µM*	/	/
CS(=O)(=O)c1ccc(Cl)c(NC(=O)Cc2ccccc2F)c1	-2.4%	-20.5%	16.0%	22.4µM*	-2.9%	-33.4%
Cn1c(=O)c2cc(S(=O)(=O)NC(Cc3ccccc3)C(=O)Nc3ccc(F)cc3)ccc2n(C)c1=O (stereo not drawn)	/	10.6%	/	-19.9%	?	-18.2%[59 µM]
FC(F)(F)c1ccc(Cl)c(-n2c(-c3ccco3)n[nH]c2=S)c1	/	50.3%	4.2%	?	-12.8%	10µM*
Cc1ccc2nc3c(c(N)c2c1)CCN3c1ccccc1	-3.0%	?	-16.3%	0.794µM*	56.2µM*	17.8µM*
O=C1[C@@H]2C(c3cccnc3)=NO[C@@H]2C(=O)N1c1ccc(Br)cc1	0.5%	-27.4%	?	?	-3.9%	8.91µM*
CC(C)(Oc1ccc(Cl)cc1)C(=O)NCC(c1ccco1)N1CCCCC1 (stereo not drawn)	0.1%	4.5%	/	-24.1%	-9.7%	-10.3%
Cc1ccc(Nc2ncccc2C(N)=O)cc1	-4.6%	27.8%	-2.4%	-17.2%	-8.3%	-7.8%
Cc1nn(-c2ccccc2)c2c1cc1c(=O)n(C)c(=O)nc-1n2-c1ccccc1F	15.5%	46.1%	3.8%	-0.7%	5.9%	31.6µM*
COc1ccc(CC(=O)N2CCc3cc(OC)c(OC)cc3C2COc2ccc3c(C)cc(=O)oc3c2)cc1OC (stereo not drawn)	/	3.4%	/	-22.2%	3.6%	10.0%[59 µM]
Cc1cc(CC(=O)O)c2oc(-c3ccoc3)cc(=O)c2c1	/	-20.3%	/	89.1µM*	/	/
Cc1ccc(C(=O)N/C(=C/c2ccco2)C(=O)Nc2cccc(C(=O)O)c2)cc1	/	2.1%	44.7µM*	79.4µM*	22.2%	/
Cc1ccc(NC(=O)Cn2nnc3ccccc3c2=O)cc1C	/	7.3%	7.7%	-14.5%	-2.1%	19.8%
COc1ccc(-c2csc(Nc3ccc(S(=O)(=O)Nc4cc(C)on4)cc3)n2)cc1	-15.1%	-31.9%	-24.7%	?	?	44.7µM*
CCCN1/C(=C2/SC(=S)N(CC)C2=O)C=Cc2ccccc21	/	?	?	3.16µM*	2µM*	?
O=C1CCCN1CN1CCCCC1	7.6%	?	-10.3%	?	79.4µM*	-131.4%[59 µM]
CCOc1ccc2nc3c(cc2c1)CN(CCCO)C(=NCCOC)S3	7.3%	-16.6%	-26.1%	-10.7%[11.4 µM]	-4.8%	31.6µM*
CS(=O)(=O)c1ccc(Cl)c(NC(=O)C2CCCN(C(=O)c3ccc(Cl)cc3)C2)c1 (stereo not drawn)	-1.2%	-14.4%	/	-14.4%	-5.4%	-5.2%
CC(C)C[C@H](NS(=O)(=O)c1ccc(Br)cc1)C(=O)O	/	-6.5%	-1.1%	89.1µM*	4.0%	-43.8%
O=S(=O)(c1cccc(-c2n[nH]c(=S)n2-c2cccc(C(F)(F)F)c2)c1)N1CCOCC1	2.3%	23.8%	/	?	/	/
Cc1ccc(C2=NC(c3ccc(F)cc3)=Nc3ccc(C)cc3N2)cc1	/	36.0%	/	-17.9%	-10.2%	5.7%[59 µM]
CCOC(=O)Cc1csc(NC(=O)c2ccc(Br)cc2)n1	-6.8%	25.7%	16.2%	1.7%	?	/
